Bioassay records as filed in PubChem.
Pf Dd2 inh – blocks in vitro growth of P. falciparum Dd2; P. falciparum Dd2 growth, SYBR Green, 72 h; Potency, µM (top dose mostly 28.9 µM), usual class: inhibitors; actives 4.3% (n = 120,000); AID 1347417; active = well fitted inhibition curve with a large enough effect; also: nearly all actives have a fitted effect of over 65% in size
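Readout: SYBR Green fluorescence, 485 nm excitation, 535 nm emission, after ~16 h lysis at 37C. Before that, Dd2-infected red cells (2.5% hematocrit) grew 72 h with compound, 29 uM top final concentration.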
Numbers stand for hits; - = inactive; [ ] = dose if it differs, or a comment. The sample as a whole holds a higher share of hits than the screen did.

SMILES	Pf Dd2 inh
CC(CCc1ccccc1)NC(=O)c1noc(-c2ccc[nH]c2=O)n1 (stereo unspecified)	-
CC(C)(C)NC(=O)N1CCC2(CC1)C(=O)N(CC(=O)NCC1CCCO1)CN2c1ccccc1 (stereo unspecified)	-
COc1ccc(CN2Cc3[nH]cnc3C[C@H]2C(=O)NC2CCCCC2)c2ccccc12	11µM
COc1cc2cc(CNc3ccccc3)c(=O)n(CC(=O)Nc3cc(C)cc(C)c3)c2cc1OC	11µM
COc1ccc(N2C(=O)C3(CCCCC3)C2C(=O)NCCCN2CCCC2)cc1 (stereo unspecified)	4.5µM
CCN(CC)C(=O)C1CCN(c2nnc(C)c3c(C)n(-c4ccc(Cl)cc4)nc23)CC1	-[5.79 µM]
CCc1ccccc1NC(=O)N1CCC2(CC1)C(=O)N(CC(=O)NC(C)C)CN2c1ccccc1	-
COc1cc(CNC2CCCCC2)ccc1OCC(O)CN1CCSCC1 (stereo unspecified)	-
Cc1cccc2nc(-c3ccccn3)c(Nc3ccccc3)n12	7.08µM
CN(C)C[C@H]1O[C@H](Cc2cc(CN(C)Cc3ccccc3)on2)CC[C@@H]1O	-
CC(=O)NC1(C)CCN(Cc2ccc(-c3ccccc3Oc3ccccc3)cc2)C1 (stereo unspecified)	7.1µM
O=C(C[C@@H]1CCNC[C@@H]1Cc1cc(-c2ccccc2)on1)NCc1cccs1	-
CCc1cc(=O)n(CC(=O)Nc2cccc(Cl)c2C)c(N2CCOCC2)n1	-
Cc1ccccc1CN1Cc2nc(-c3ccccc3)ccc2OCC1=O	-
O=C(CCc1conc1-c1ccccc1)N1CCN(c2ccccc2Cl)CC1	-
O=C(NC[C@H]1O[C@@H](CO)[C@@H](O)[C@H]1N1CCN(c2cccc(C(F)(F)F)c2)CC1)c1ccccc1	-
O=C1CC(c2ccccc2)N(Cc2ccncc2)CCCNCCN1 (stereo unspecified)	-
CC(NC(=O)c1ccc(CSc2nc3ccncc3n2Cc2ccc(F)cc2)cc1)c1ccccc1 (stereo unspecified)	8.91µM
Cc1c(Cl)cccc1-n1ncc(C(=O)N2CCN(c3ncccn3)CC2)c1C1CCN(C(=O)OC(C)(C)C)CC1	-
COc1ccc2c(c1)CN(C(=O)COCc1ccccc1)CC[C@H]1COC(=O)N21	-
O=C1COCC2(CN(CCCc3ccccc3)C2)CN1Cc1ccccc1	-
O=C(c1ccc(C(F)(F)F)cc1)N1CCn2c(nn(-c3ccc(F)cc3F)c2=O)C1	-
Cc1ccc(NC(=O)Cn2c(SCc3cccc(F)c3)nc3ccncc32)c(C)c1	-
CCc1cc(=O)n(CC(=O)Nc2ccc(N(C)C)cc2)c(-c2cccc(F)c2)n1	-
C[C@]1(CO)[C@H]2Cc3sc(NC(=O)c4ccco4)nc3[C@@H](CC(=O)NC3CCCC3)[C@]2(C)CC[C@H]1O	-
SMILES	Pf Dd2 inh
COc1ccccc1-c1nc(C(=O)N2CCCC2)n2ccncc12	10µM
CCn1ncc(N2CCC(NC(=O)c3ccc(C)c(F)c3)CC2)cc1=O	-
CCN1C(=O)CCN(C(=O)c2ccoc2)CC12CCOCC2	-
CCN(CC)C(=O)[C@@H]1CCC[C@@H](NCc2nccs2)CN(C)C(=O)C1	-
CCOC(=O)N1CCC(NC(=O)c2ccc3c(c2)N(Cc2cc(C)ccc2C)C(=O)c2ccccc2S3(=O)=O)CC1	11.2µM
CC(=O)c1ccc(NC(=O)CCSc2nc(-c3ccco3)cc(C(F)(F)F)n2)cc1	-
Cn1c(CCNC(=O)c2ccccc2C2CCNC2)nc2ccccc21 (stereo unspecified)	-
N#Cc1ccccc1S(=O)(=O)N[C@H]1CO[C@H]2[C@@H]1OC[C@H]2OC(=O)Nc1ccc(Oc2ccccc2)cc1	-
CC(NC(=O)Cc1cccn1-c1ccc(Cl)cc1)c1ccccn1 (stereo unspecified)	-
CCOc1ccccc1-c1nccn1C1COc2ccccc2C1 (stereo unspecified)	-
Cc1nc(-c2ccc(Cl)cc2)n(Cc2ccc(F)cc2)c(=O)c1CCO	-
COc1ccc(-c2c(C)c3ccc(O)c(CN4CCN(CCO)CC4)c3oc2=O)cc1OC	-
Cc1ccn2c(Nc3ccccc3C)c(-c3ccccc3)nc2c1	-
O=C(NC1CCCCC1)C1CN(S(=O)(=O)c2cccc(F)c2)CC12CCOCC2 (stereo unspecified)	-
Cc1nc2ncnn2c(C)c1CCC(=O)N1CCN(c2cccc(Cl)c2)CC1	-
CCN1CCCC2(Cc3ccccc3CN(C(=O)CCNC(C)=O)C2)C1 (stereo unspecified)	-
COc1ccc(-n2nc3c(N4CCCC(C(=O)NCCc5ccc(C)cc5)C4)nnc(C)c3c2C)cc1 (stereo unspecified)	8.9µM
Cc1noc(-c2cn(C3CCN(C(=O)c4cccc(Cl)c4)CC3)nn2)n1	-
CCC1Oc2ccc(NC(=O)c3ccccc3F)cc2CN(Cc2ccccc2F)C1=O (stereo unspecified)	5.6µM
Cc1sc2c(c1C)c(=O)n(-c1ccc(Cl)cc1)c(=O)n2Cc1cc(=O)n2ccccc2n1	-
O=C(C1CCCCC1)N1CC[C@H](c2nc3ccccc3s2)C1	-
O=C(c1ccc(Cl)cc1)N1C[C@@H](CO)[C@H](c2nc(C3CC3)no2)C1	-
CNC(=O)[C@@H]1CN(C(=O)c2cc3cc(OC)ccc3[nH]2)C[C@H]1c1nc(C)no1	-
COC(=O)CNC(=O)C1CCc2nnc(-c3ccccc3OC)n21 (stereo unspecified)	-
Cc1cnc(CCNC(=O)c2n[nH]c3ccccc23)n1C1CCCC1	3.2µM
SMILES	Pf Dd2 inh
CCOc1ccc(NC(=O)CCn2cnc3onc(-c4ccc(F)cc4)c3c2=O)cc1	-
Cc1ccccc1C(=O)N1CCC(c2n[nH]c(=O)n2-c2ccccc2)CC1	-
O=C(NCc1ccc2c(c1)CCN2C(=O)c1ccc(F)cc1)c1ccc(Br)o1	11µM
O=C1Nc2ccccc2CNC12CCN(Cc1c[nH]c3ccccc13)CC2	-
CN(C)CCNC(=O)c1cnc2c(c1)N(C(=O)Cc1cn(C)c3ccccc13)CCC2	-
O=C(COc1ccc(Cl)cc1)Nc1sc2c(c1C(=O)Nc1cccc(Cl)c1)CCCC2	-
COCC(=O)NCC1(COc2cccnc2)C[C@@H](O)[C@@H](O)C1 (stereo partly specified)	-
CC(C)NC(=O)NC[C@H]1O[C@@H](CC(=O)Nc2ccccc2)[C@H](O)[C@@H]1O	-
OC1(c2csc(CN3CCc4ccccc4C3)n2)CCN(Cc2ccccc2F)CC1	-
CCC[C@H]1CN(S(=O)(=O)c2cnn(CCC)c2)C[C@@H]1N	11µM
CCn1ncc(N2CCC(NC(=O)CC3CCCCC3)CC2)cc1=O	-
COCCOC1CCOC2(CCN(C(=O)c3cc(F)ccc3F)CC2)C1 (stereo unspecified)	-
COc1ccc(C)cc1NC(=O)c1oc2ccc(S(=O)(=O)N(C)C3CCCCC3)cc2c1C	-
Cc1ccc(CNC(=O)c2nnn3cc(-c4ccc(F)cc4)[nH]c(=O)c23)cc1	-
Cc1ncccc1C(=O)N1CCC(c2noc(-c3ccccn3)n2)C1 (stereo unspecified)	-[5.79 µM]
O=C(c1cccc(Cl)c1)N1CCC(c2nn(-c3ccccc3)c(=O)[nH]2)CC1	-
CCN1C(=O)CCN(C(=O)c2c(C)noc2C)CC12CCOCC2	-
Cc1noc(C)c1CCC(=O)NCc1cc2n(n1)CCN(C(=O)N(C)C)C2	-
CC1CCN(S(=O)(=O)c2ccc3nc(N4CCN(c5ccc(F)cc5)CC4)ccc3c2)CC1	-
